# Source: PubChem BioAssay (NCATS)
# Results filed as inconclusive are left out. A call without a number means that no potency is given here. Calls of active or inactive are those of the source. Calls come from the whole dose curve; as a rule, active = well fitted curve in the direction sought with a large enough effect; inconclusive = small, poorly fitted or top-dose-only effect, or another doubt; inactive = no such curve, though single readings can be large; an effect the other way counts as inactive or inconclusive.
# What was measured:
# [1] = Quantitative High-Throughput drug screen in 47 multiple myeloma cell lines against the NCATS MIPE library collection: Delta47_JCRB cell viability assay (AID 1918925; note: nearly all actives have a fitted effect of over 45% in size; note: potency is the fitted concentration of half-maximal effect)
# Procedure, shortened: (§1)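 Relative luminescence from CellTiter-Glo served as the viability signal, referenced to DMSO-treated (100%) and cell-free medium (0%) controls. Treatment lasted 48 hours at 37C with 500 cells per well.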
# [2] = Quantitative High-Throughput drug screen in 47 multiple myeloma cell lines against the NCATS MIPE library collection: ARD_JJKsccE7 cell viability assay (AID 1918929; note: potency is the fitted concentration of half-maximal effect)
# Procedure, shortened: as §1
# [3] = Quantitative High-Throughput drug screen in 47 multiple myeloma cell lines against the NCATS MIPE library collection: KMM1_JCRB cell viability assay (AID 1918960); note: nearly all actives have a fitted effect of over 30% in size; note: potency is the fitted concentration of half-maximal effect
# Procedure, shortened: (§2)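 CellTiter-Glo luminescence after 48 h exposure gives viability, scaled between DMSO-only (100%) and media-only (0%) controls. Library compounds are pinned onto 500 myeloma cells per well, incubated at 37C with 5% CO2.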
# [4] = Quantitative High-Throughput drug screen in 47 multiple myeloma cell lines against the NCATS MIPE library collection: Karpas417_ECACC cell viability assay (AID 1918961); conditions: Karpas417 myeloma viability, CellTiter-Glo ATP luminescence, 48 h; viability (% of DMSO): at 45.8 µM (top of the series) unless noted; note: potency is the fitted concentration of half-maximal effect
# Procedure, shortened: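 Inhibition of cell viability is measured here. Each line was plated at 500 cells per well, treated with MIPE 4.0 drugs, kept 48 hours at 37C, then assayed for ATP content by CellTiter-Glo luminescence.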
# [5] = Quantitative High-Throughput drug screen in 47 multiple myeloma cell lines against the NCATS MIPE library collection: JIM3_ECACC cell viability assay (AID 1918963; note: nearly all actives have a fitted effect of over 35% in size; note: potency is the fitted concentration of half-maximal effect)
# Procedure, shortened: (§3)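 Approved and investigational drugs from MIPE 4.0 were added by pin tool to 500 cells per well. After 48 hours at 37C, ATP-based CellTiter-Glo luminescence indicated remaining viability.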
# [6] = Quantitative High-Throughput drug screen in 47 multiple myeloma cell lines against the NCATS MIPE library collection: EJM_DSMZ cell viability assay (AID 1918926; note: nearly all actives have a fitted effect of over 30% in size; note: potency is the fitted concentration of half-maximal effect)
# Procedure, shortened: as §1
# [7] = Quantitative High-Throughput drug screen in 47 multiple myeloma cell lines against the NCATS MIPE library collection: Karpas620_DSMZ cell viability assay (AID 1918959); note: nearly all actives have a fitted effect of over 30% in size; note: potency is the fitted concentration of half-maximal effect
# Procedure, shortened: as §3
# [8] = Quantitative High-Throughput drug screen in 47 multiple myeloma cell lines against the NCATS MIPE library collection: AMO1_DSMZ cell viability assay (AID 1918927; note: nearly all actives have a fitted effect of over 30% in size; note: potency is the fitted concentration of half-maximal effect)
# Procedure, shortened: as §1
# [9] = Quantitative High-Throughput drug screen in 47 multiple myeloma cell lines against the NCATS MIPE library collection: ARP1_JJKsccF8 cell viability assay (AID 1918928; note: nearly all actives have a fitted effect of over 40% in size; note: potency is the fitted concentration of half-maximal effect)
# Procedure, shortened: as §2
# [10] = Quantitative High-Throughput drug screen in 47 multiple myeloma cell lines against the NCATS MIPE library collection: KHM11_PLB cell viability assay (AID 1918962); note: nearly all actives have a fitted effect of over 35% in size
# Procedure, shortened: as §3
smiles,measurement,setting,value
COCC(=O)NCC=Cc1ccc2ncnc(Nc3ccc(Oc4ccc(C)nc4)c(C)c3)c2c1,Potency,[1],14.8 µM (active)
same,Potency,[2],11.8 µM (active)
same,Potency,[3],8.33 µM (active)
same,Potency,[4],10.5 µM (active)
same,Potency,[5],16.6 µM (active)
Cc1cc2c(C(C)C)c(O)c(O)c(C=O)c2c(O)c1-c1c(C)cc2c(C(C)C)c(O)c(O)c(C=O)c2c1O,Potency,[1],8.33 µM (active)
same,Potency,[6],20.9 µM (active)
same,Potency,[7],8.33 µM (active)
same,Potency,[3],inactive
same,Potency,[5],8.33 µM (active)
COc1ccc(C2=N[C@H](c3ccc(Cl)cc3)[C@H](c3ccc(Cl)cc3)N2C(=O)N2CCNC(=O)C2)c(OC(C)C)c1,Potency,[1],2.35 µM (active)
same,Potency,[8],1.66 µM (active)
same,Potency,[2],inactive
same,Potency,[7],inactive
same,Potency,[3],inactive
same,Potency,[5],18.7 µM (active)
CCN(CC)CCCC(C)Nc1nc(C)cc(Nc2ccc3nc(C)cc(N)c3c2)n1 (stereo not given),Potency,[1],4.69 µM (active)
same,Potency,[8],inactive
same,Potency,[2],14.8 µM (active)
same,Potency,[7],7.43 µM (active)
same,Potency,[5],inactive
CC(C)C[C@H](NC(=O)[C@@H](O)[C@H](N)Cc1ccccc1)C(=O)O,Potency,[1],20.9 µM (active)
same,Potency,[8],inactive
same,Potency,[9],16.6 µM (active)
same,Potency,[2],inactive
same,Potency,[7],inactive
same,Potency,[3],inactive
same,Potency,[5],18.7 µM (active)
Cc1cc(Nc2nc(N[C@@H](C)c3ncc(F)cn3)ncc2Cl)n[nH]1,Potency,[1],inactive
same,Potency,[6],2.64 µM (active)
same,Potency,[3],inactive
same,Potency,[5],8.33 µM (active)
Cc1cc([C@@H](C)Nc2ccccc2C(=O)O)c2nc(N3CCOCC3)cc(=O)n2c1,Potency,[1],2.7 µM (active)
same,Potency,[9],0.481 µM (active)
same,viability (% of DMSO),[4],5.47% [at 92.2 µM] (active)
same,Potency,[5],13.6 µM (active)
Cc1cc2c(F)c(Oc3ncnn4cc(OC[C@@H](C)O)c(C)c34)ccc2[nH]1,Potency,[1],16.6 µM (active)
same,Potency,[8],4.69 µM (active)
same,Potency,[7],inactive
OC(CN1CCC(Cc2ccc(F)cc2)CC1)c1ccc(Cl)cc1 (stereo not given),Potency,[1],inactive
same,Potency,[8],inactive
same,Potency,[9],inactive
same,Potency,[2],inactive
same,Potency,[7],inactive
same,Potency,[3],inactive
same,Potency,[5],inactive
C1COC(NC(C2CC2)C2CC2)=N1,Potency,[6],inactive
CCC(C)n1ncn(-c2ccc(N3CCN(c4ccc(OC[C@H]5CO[C@](Cn6cncn6)(c6ccc(Cl)cc6Cl)O5)cc4)CC3)cc2)c1=O (stereo not given in full),Potency,[1],inactive
same,Potency,[6],2.96 µM (active)
same,Potency,[7],inactive
same,Potency,[10],inactive
same,Potency,[5],inactive
CC(C)(N)C(=O)N[C@H](COCc1ccccc1)C(=O)N1CCC2(CC1)CN(S(C)(=O)=O)c1ccccc12,Potency,[1],7.43 µM (active)
same,Potency,[8],inactive
same,Potency,[2],inactive
same,Potency,[7],inactive
same,Potency,[3],inactive
same,Potency,[4],inactive
same,Potency,[5],7.43 µM (active)
CC(C)(C)OC(=O)CN(Cc1ccc(Cl)cc1)Cc1ccc([N+](=O)[O-])s1,Potency,[6],inactive
same,Potency,[2],inactive
same,Potency,[7],inactive
same,Potency,[3],inactive
same,Potency,[10],inactive
same,Potency,[5],16.6 µM (active)
c1ccc(-c2nn3c(c2-c2ccnc4cc(OCCN5CCOCC5)ccc24)CCC3)nc1,Potency,[6],inactive
same,Potency,[2],inactive
same,Potency,[7],inactive
same,Potency,[3],inactive
same,Potency,[5],inactive
